In PubChem BioAssay (EPA / NIEHS):
Active and inactive are the calls of the source. Rule for the calls: active = hit-call score of the fitted dose curve at least 0.9, where 1 is the maximum; inactive = score below 0.9.

How the values were obtained:
Settings in all cases: mRNA level, 48 h; actives raise or lower the signal
[1] = read-out: Apolipoprotein A-V (APOA5) gene, APOA5 (gene 116519); experiment: LTEA_HepaRG_APOA5: Life Technologies and Expression Analysis (LTEA) Assay for Apolipoprotein A-V (APOA5) gene using HepaRG (AID 2283474)
Procedure, shortened: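 Differentiated HepaRG cells in serum-free induction medium, exposed 48 h in duplicate to eight half-log concentrations topping at 100 uM (0.5% DMSO). APOA5 mRNA by Fluidigm TaqMan qRT-PCR, normalized to ACTB, GAPDH and POLR2A; bidirectional fit versus DMSO.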

[2] = read-out: Apoptosis regulator Bcl-2 (Homo sapiens) (UniProt P10415); experiment: LTEA_HepaRG_BCL2: Life Technologies and Expression Analysis (LTEA) Assay for Bcl-2 gene using HepaRG (AID 2283475)
Procedure, shortened: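 qRT-PCR read-out (Fluidigm TaqMan) of BCL2 transcript, normalised to three housekeeping genes, after 48 h chemical exposure of HepaRG cells; 8-point half-log series, top 100 uM, 0.5% DMSO vehicle. Gain or loss of signal fitted relative to DMSO baseline.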

[3] = read-out: Bcl-2 (BID) gene, BID (gene 637); experiment: LTEA_HepaRG_BID: Life Technologies and Expression Analysis (LTEA) Assay for Bcl-2 (BID) gene using HepaRG (AID 2283476)
Procedure, shortened: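 HepaRG, 48 h exposure, 8-pt half-log series, top 100 uM, 0.5% DMSO vehicle, duplicates. Readout: BID mRNA by TaqMan qRT-PCR; housekeeping-normalized; bidirectional curve fit vs DMSO baseline.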

Caspase-3 (Homo sapiens) = Caspase-3 (Homo sapiens) (UniProt P42574); experiment: LTEA_HepaRG_CASP3: Life Technologies and Expression Analysis (LTEA) Assay for cysteine-aspartic acid protease (CASP3) using HepaRG (AID 2283477)
Caspase-3 (Homo sapiens), sequence (P42574 whole entry, looked up): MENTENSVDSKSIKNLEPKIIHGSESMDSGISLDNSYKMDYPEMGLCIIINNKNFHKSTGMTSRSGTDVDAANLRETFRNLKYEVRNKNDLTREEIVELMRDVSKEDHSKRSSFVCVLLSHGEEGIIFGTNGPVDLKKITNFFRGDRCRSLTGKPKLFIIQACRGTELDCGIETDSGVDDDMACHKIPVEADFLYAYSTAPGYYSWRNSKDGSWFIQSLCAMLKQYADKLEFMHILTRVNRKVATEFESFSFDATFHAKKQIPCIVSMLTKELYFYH
Procedure, shortened: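 Differentiated HepaRG cells, plated 48 h, were treated in duplicate in serum-free induction medium for 48 h with eight half-log concentrations up to 100 uM in 0.5% DMSO. CASP3 mRNA measured by qRT-PCR, normalized to ACTB, GAPDH, POLR2A.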

[4] = read-out: Cytochrome P450 (CYP24A1), CYP24A1 (gene 1591); experiment: LTEA_HepaRG_CYP24A1: Life Technologies and Expression Analysis (LTEA) Assay for Cytochrome P450 (CYP24A1) using HepaRG (AID 2283478)
Procedure, shortened: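 HepaRG cells plated 48 h, then exposed in duplicate in serum-free induction medium for 48 h to 8-point half-log series from 100 uM in 0.5% DMSO. CYP24A1 mRNA by Fluidigm qRT-PCR, normalized to ACTB, GAPDH, POLR2A; bidirectional fit versus DMSO.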

[5] = read-out: Cytochrome P450 (CYP1A2), CYP1A2 (gene 1544); experiment: LTEA_HepaRG_CYP1A2: Life Technologies and Expression Analysis (LTEA) Assay for Cytochrome P450 (CYP1A2) using HepaRG (AID 2283479)
Procedure, shortened: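 Differentiated human HepaRG cells in serum-free induction medium exposed 48 hours in duplicate to 8 half-log concentrations from 100 uM, 0.5% DMSO. CYP1A2 mRNA quantified by qRT-PCR, normalized to ACTB, GAPDH and POLR2A; bidirectional fitting versus DMSO.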

[6] = read-out: cysteine-aspartic acid protease (CASP8), CASP8 (gene 841); experiment: LTEA_HepaRG_CASP8: Life Technologies and Expression Analysis (LTEA) Assay for cysteine-aspartic acid protease (CASP8) using HepaRG (AID 2283480)
Procedure, shortened: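 CASP8 transcript measured by TaqMan qRT-PCR with ACTB/GAPDH/POLR2A normalization, after 48 h chemical exposure of HepaRG cells in serum-free induction medium. Eight concentrations, top 100 uM, half-log steps, 0.5% DMSO vehicle; fits in both directions versus DMSO.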

[7] = read-out: Cytochrome P450 (CYP2B6), CYP2B6 (gene 1555); experiment: LTEA_HepaRG_CYP2B6: Life Technologies and Expression Analysis (LTEA) Assay for Cytochrome P450 (CYP2B6) using HepaRG (AID 2283481)
Procedure, shortened: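 Differentiated human HepaRG cells in serum-free induction medium, dosed in duplicate for 48 h over 8 half-log concentrations topping at 100 uM (0.5% DMSO). CYP2B6 mRNA measured by TaqMan qRT-PCR, normalized to ACTB, GAPDH, POLR2A; bidirectional fit versus DMSO.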

[8] = read-out: Cytochrome P450 2C19 (Homo sapiens) (UniProt P33261); experiment: LTEA_HepaRG_CYP2C19: Life Technologies and Expression Analysis (LTEA) Assay for CYP2C19 using HepaRG (AID 2283482)
Procedure, shortened: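 Differentiated HepaRG cells in serum-free induction medium exposed 48 h in duplicate, 8 concentrations from 100 uM by half-log steps in 0.5% DMSO. CYP2C19 mRNA measured by TaqMan qRT-PCR, normalized to ACTB, GAPDH, POLR2A. Bidirectional fit versus DMSO.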

CYP2C8 (gene 1558) = experiment: LTEA_HepaRG_CYP2C8: Life Technologies and Expression Analysis (LTEA) Assay for CYP2C8 using HepaRG (AID 2283483)
Procedure, shortened: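 CYP2C8 expression measured by TaqMan qRT-PCR and normalized to three housekeeping genes. HepaRG cultures were treated for 48 h with an eight-point half-log series topping at 100 uM, vehicle 0.5% DMSO, duplicates; fitted both directions against DMSO.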

Apoptosis regulator Bcl-2 (Homo sapiens), sequence (P10415 whole entry, looked up): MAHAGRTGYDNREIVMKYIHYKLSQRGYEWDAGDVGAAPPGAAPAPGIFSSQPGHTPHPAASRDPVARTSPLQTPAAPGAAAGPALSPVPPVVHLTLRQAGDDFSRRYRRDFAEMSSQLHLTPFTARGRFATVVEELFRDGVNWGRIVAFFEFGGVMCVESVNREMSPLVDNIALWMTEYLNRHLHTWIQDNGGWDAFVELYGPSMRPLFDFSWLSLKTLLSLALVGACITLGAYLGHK
Cytochrome P450 2C19 (Homo sapiens), sequence (P33261 whole entry, looked up): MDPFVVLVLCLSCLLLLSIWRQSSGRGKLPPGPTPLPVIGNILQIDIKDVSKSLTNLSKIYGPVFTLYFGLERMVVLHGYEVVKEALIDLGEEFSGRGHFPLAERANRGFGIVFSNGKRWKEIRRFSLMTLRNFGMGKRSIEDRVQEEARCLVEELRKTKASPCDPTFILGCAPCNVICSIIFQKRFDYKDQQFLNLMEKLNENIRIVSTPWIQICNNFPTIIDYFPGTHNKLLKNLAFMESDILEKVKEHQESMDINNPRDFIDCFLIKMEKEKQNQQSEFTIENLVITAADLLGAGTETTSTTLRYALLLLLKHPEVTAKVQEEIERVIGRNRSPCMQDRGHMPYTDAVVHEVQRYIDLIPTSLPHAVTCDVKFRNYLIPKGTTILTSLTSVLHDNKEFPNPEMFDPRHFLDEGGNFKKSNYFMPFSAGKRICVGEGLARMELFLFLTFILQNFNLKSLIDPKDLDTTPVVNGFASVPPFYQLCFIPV

OCCN(CCO)CCO
outcome [1]: inactive
outcome [2]: inactive
outcome [3]: inactive
outcome (Caspase-3 (Homo sapiens)): inactive
outcome [4]: inactive
outcome [5]: inactive
outcome [6]: inactive
AC50 [7]: 21.1 µM (active)
outcome [8]: inactive
outcome (CYP2C8 (gene 1558)): inactive

Clc1cccc(Cl)c1
outcome [1]: inactive
outcome [2]: inactive
outcome [3]: inactive
outcome (Caspase-3 (Homo sapiens)): inactive
outcome [4]: inactive
outcome [5]: inactive
outcome [6]: inactive
outcome [7]: inactive
outcome [8]: inactive
outcome (CYP2C8 (gene 1558)): inactive

CC(C)O.CC(C)O.OCCN(CCO)CCO.OCCN(CCO)CCO.[Ti]
outcome [1]: inactive
outcome [2]: inactive
outcome [3]: inactive
outcome (Caspase-3 (Homo sapiens)): inactive
outcome [4]: inactive
outcome [5]: inactive
outcome [6]: inactive
outcome [8]: inactive
outcome (CYP2C8 (gene 1558)): inactive

Cc1cc(C)cc(C)c1
outcome [1]: inactive
outcome [2]: inactive
outcome [3]: inactive
outcome (Caspase-3 (Homo sapiens)): inactive
outcome [4]: inactive
outcome [5]: inactive
outcome [6]: inactive
outcome [7]: inactive
outcome [8]: inactive
outcome (CYP2C8 (gene 1558)): inactive

O=C(N[C@H]1CN2CCC1CC2)c1ccc2c(c1)OCCO2
outcome [1]: inactive
outcome [2]: inactive
outcome [3]: inactive
outcome (Caspase-3 (Homo sapiens)): inactive
outcome [4]: inactive
outcome [5]: inactive
outcome [6]: inactive
outcome [7]: inactive
outcome [8]: inactive
outcome (CYP2C8 (gene 1558)): inactive

Clc1cccc(Cl)c1Cl
outcome [1]: inactive
outcome [2]: inactive
outcome [3]: inactive
outcome (Caspase-3 (Homo sapiens)): inactive
outcome [4]: inactive
outcome [5]: inactive
outcome [6]: inactive
outcome [7]: inactive
outcome [8]: inactive
outcome (CYP2C8 (gene 1558)): inactive

COc1ccccc1N
outcome [1]: inactive
outcome [2]: inactive
outcome [3]: inactive
outcome (Caspase-3 (Homo sapiens)): inactive
outcome [4]: inactive
outcome [5]: inactive
outcome [6]: inactive
AC50 [7]: 24.3 µM (active)
outcome [8]: inactive
outcome (CYP2C8 (gene 1558)): inactive
